An excerpt weighted towards active compounds, which were near 3.5% of everything screened.
MITF primary: inhibitors of human MITF; O75030; AlphaScreen MITF homodimerization, bead proximity signal; inhibition, % at 2.6 µM; hit rate 0.91% among 650,000; AID 1259374; in the data active means inhibition above about 50%;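 further: 0% = vehicle wells with protein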
Target sequence (O75030 whole entry, looked up): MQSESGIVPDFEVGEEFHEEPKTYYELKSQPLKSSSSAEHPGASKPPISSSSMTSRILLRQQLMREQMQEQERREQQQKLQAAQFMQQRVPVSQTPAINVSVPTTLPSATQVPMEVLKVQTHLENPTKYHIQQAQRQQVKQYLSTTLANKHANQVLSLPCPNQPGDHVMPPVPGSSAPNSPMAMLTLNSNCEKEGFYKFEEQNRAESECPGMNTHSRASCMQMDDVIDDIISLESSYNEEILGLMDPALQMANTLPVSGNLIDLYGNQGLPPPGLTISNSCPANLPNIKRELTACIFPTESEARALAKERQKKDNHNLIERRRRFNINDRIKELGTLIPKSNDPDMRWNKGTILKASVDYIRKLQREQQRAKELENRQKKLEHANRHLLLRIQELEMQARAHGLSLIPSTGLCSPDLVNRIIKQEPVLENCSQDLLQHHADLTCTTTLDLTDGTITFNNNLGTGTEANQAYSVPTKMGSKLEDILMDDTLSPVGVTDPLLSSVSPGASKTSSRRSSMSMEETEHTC
GPR151 activ: human GPR151 activation | hit rate 1% among 650,000 | Q8TDV0 | PathHunter beta-arrestin GPR151 cells, luminescence | activation, % at 11.2 µM; in the data active means activation above about 4.9%;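 further: 0% = median of compound wells and 100% = cells with positive control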
TEAD-YAP block: TEAD-YAP interaction inhibition. HEK-TIYL cells, TEAD-Gal4/YAP UAS-luciferase luminescence. hit rate 1.4% among 640,000. inhibition, % at 9.12 µM; in the data active means inhibition above about 32%;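 further: 0% = median of test compound wells and 100% = reference inhibitor wells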
FBW7 activator: activators of human E3 ligase FBW7; Q969H0; AlphaScreen FBW7–phospho-cyclin E peptide binding, activator screen; normalized activity (activation), % at 26.1 µM; hit rate 0.13% among 650,000; AID 1259310; in the data active means normalized activity above about 1.9%;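 further: purified mutant Fbw7 with reduced substrate affinity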
* hit, by the source's call.

SMILES	MITF primary	GPR151 activ	TEAD-YAP block	FBW7 activator
COc1cc(C2CC(c3ccc(Cl)cc3)Nc3ncnn32)cc(OC)c1OC (centres undefined)	6	4	54*	0
CN1C(=O)C2ON(c3ccc(Cl)cc3)C(c3ccccc3)C2C1=O (centres undefined)	6	-1	11	0
COC(=O)C(Sc1c(O)cc(C)oc1=O)(C(F)(F)F)C(F)(F)F	5	0	-10	-1
CCn1c2ccccc2c2cc(NC(=O)c3cc(OC)cc(OC)c3)ccc21	13	-1	52*	0
O=c1cc2oc3cc(O)c(O)cc3c(-c3ccccc3[N+](=O)[O-])c-2cc1O	114*	-1	6	0
O=C(Nc1cccc(F)c1)C1CC12CCN(C(=O)c1ccoc1)CC2 (centres undefined)	3	-1	-11	0
Cc1cc(NC(=O)CSc2nc3ccccc3c3nc(CCc4c[nH]c5ccccc45)nn23)n[nH]1	-10	1	61*	0
Cc1nc2ccccc2nc1CN1CCC2(CC1)CC2C(=O)N(C)Cc1cscn1 (centres undefined)	16	0	7	0
CCCS(=O)(=O)N1CCC(C(=O)N(C)Cc2ccccc2)CC1	2	-1	-22	1
Oc1ccc(CCNc2nc(NCc3cccnc3)nc3c2ncn3-c2ccccc2)cc1	10	-2	54*	0
COc1cccc(/C=N/Nc2ncccc2[N+](=O)[O-])c1O	26	-10	98*	-1
O=C(COc1ccc(Br)cc1Cl)NC(=S)Nc1ccccn1	-4	-1	46*	0
c1ccc2ncc(-c3ccc4c(c3)COC3(CCNCC3)O4)cc2c1	17	-1	64*	0
CC(C)(C)c1cc(CC(=O)O)c2c(c1)C(C)(C)CC2	7	-2	48*	1
Cc1cc(S(=O)(=O)N2CCCCCC2)ccc1-n1cnnn1	9	0	-4	0
CC(=O)NCCNC(=O)C1(c2ccccc2)CC1	6	1	0	0
N#CNC1=NCN(CCN2CCOCC2)CN1	14	-1	-9	1
O=S(=O)(/N=C(\c1ccccc1)N1CCCC1)c1cccs1	12	0	1	0
CC(C)n1cnc2c(NC3CCN(Cc4ccccc4)CC3)nc(NCc3cccnc3)nc21	16	-2	76*	0
CCOc1ccc(-c2nc(-c3ccccn3)no2)cc1	6	-8	98*	0
Cc1cccc(C(=O)Nc2sc3c(c2C(=O)O)CCC3)c1	46	-10	66*	0
Cc1nn(C)cc1-c1nc2cnccn2c1NC(C)(C)C	-4	0	2	0
COc1cccc(C2=CC(c3ccccc3F)n3nnnc3N2)c1 (centres undefined)	15	1	44*	0
CN1C(=O)c2ccccc2C(C(=O)O)C1c1ccc(F)c(F)c1 (centres undefined)	-1	1	1	0
COc1cc(/C=N/NC(=O)c2n[nH]c3c2CCCC3)ccc1O	10	-1	36*	0
SMILES	MITF primary	GPR151 activ	TEAD-YAP block	FBW7 activator
CCN(CC)S(=O)(=O)c1cc(C(=O)Nc2cccc(O)c2)ccc1C	5	-2	85*	0
COCc1cc(CN(C)C2CCCCC2)c(O)c2ncccc12	67*	0	74*	-2
CN1C(=O)/C(=C\c2ccc(OC(F)F)cc2)SC1=S	9	1	14	0
COCCCn1c(=O)[nH]c2ncc(-c3cnc(OC)nc3)nc21	15	-1	-3	2.2*
O=C(Nc1cccc(-c2nc3ccccc3[nH]2)c1)c1cc(=O)c2ccccc2o1	-9	0	41*	2
CC(=O)Oc1ccc(C(=O)c2ccc(OC(C)=O)cc2)cc1	16	1	3	0
Cc1cccc(NC(=O)Cn2c(C)cc(=O)c3ccccc32)c1	7	-2	41*	0
COc1ccc(C2Oc3ccccc3C3=C2C(c2cccs2)n2ncnc2N3)cc1OC (centres undefined)	7	0	52*	0
Cc1ccc(C)c(OCC(O)CNCc2ccc3c(c2)OCO3)c1C (centres undefined)	45	3	7	0
COc1cc2c(cc1NC(=O)CCN1C(=O)c3ccccc3C1=O)oc1ccccc12	-9	-1	-4	0
COc1ccc2nc(N3CCC(C(=O)NCCCOC(C)C)CC3)sc2c1	-17	1	2	0
O=C(O)COc1ccc(/C=C/c2nc3ccccc3s2)cc1	-3	-8	72*	0
Cc1ccc(C(=O)Nc2noc3ccccc23)cc1	5	-5	76*	0
NC(=O)c1ccsc1NC(=O)/C=C/c1ccccc1	-2	-11	81*	0
NC(=NCc1ccccc1)c1cccc([N+](=O)[O-])c1	-5	0	6	0
CCOC(=O)c1[nH]c(C)c(C(=O)c2ccc(Cl)cc2)c1C	13	2	40*	0
COC(=O)Cn1c(SCc2cc(C)ccc2C)nc2ccsc2c1=O	14	0	63*	0
CN(C)c1ccc2c3c(cccc13)C(=O)N(CCO)C2=O	-4	-1	-20	0
CCOc1ccc2nc(N=C(NC(=O)c3ccc(C)cc3)NC(=O)c3ccc(C)cc3)nc(C)c2c1	-1	1	-3	0
Cc1nc2sccn2c1C(=O)N1CCCC(C(=O)c2cccc(OC(C)C)c2)C1 (centres undefined)	19	0	11	0
O=C(Nc1ccc(N2CCCCS2(=O)=O)cc1)c1ccc(-c2ccccc2)cc1	3	0	1	0
Nc1nc(Nc2ccc3ncccc3c2)nc2c1ncn2-c1ccsc1	-14	0	6	38*
COC(=O)c1cc(S(=O)(=O)NCCc2ccccc2)c[nH]1	14	1	10	1
Cc1ccc(-c2cccc3cnc(Nc4cccc(C(=O)N5CCN(C)CC5)c4)nc23)cn1	16	1	33*	0
Cc1ccc(OCC(=O)NC(=S)Nc2ccccn2)c(Br)c1	7	-2	88*	0
O=Cc1s/c(=N\S(=O)(=O)c2ccccc2)n(CCCCl)c1Cl	0	-2	45*	0
Nc1nonc1-c1nc2ccccc2n1CC(=O)Nc1ccccc1-c1ccccc1	7	2	-11	0
N#C/C(=C\Nc1ccc(C(N)=O)cc1)c1nc(-c2cc3ccccc3oc2=O)cs1	11	0	6	0

Compound activity deposited in PubChem by The Scripps Research Institute Molecular Screening Center.
